Laboratory results: PubChem BioAssay AID624132 (Broad Institute, 2012)
The campaign covered roughly 1,600 compounds. About 1,500 (94%) were called active. So high a share suggests a set chosen from earlier hits. These entries were drawn from the full list. Entries with a potency or affinity are not part of this list. Results filed as inconclusive are left out.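 How the source made its calls: active means signal drop with fitted half-maximal concentration at most twice the top valid dose for that sample; inconclusive means flat fit between 30 and 70% inhibition, or poor curve fit; inactive means the rest.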

Assay: reduction of Shn3 3'UTR-driven luciferase in osteoblasts – cell-based, Clone20 osteoblasts, firefly luciferase, cherry-picked, dose response (AID 624132)
Conditions: Clone20 osteoblast Shn3 3'UTR firefly luciferase, 24 h; series mostly up to 35 µM; activity change, negative = inhibition: at the top concentration

Activity change, negative = inhibition, inactive:
CC(Cc1cccs1)NC(=O)Nc1ccc(F)cc1 (stereo not given) -3.91%
CCN1C(=O)[C@H]2[C@@H](c3ccc(-c4ccc(OC)cc4)cc3)N3CCC[C@@]3(C(=O)OC)[C@H]2C1=O -16.5%
COc1ccc(N(C)C(=O)c2ccc3snnc3c2)cc1 -3.31%
CC(=O)N1N=C(c2ccccc2)OC1c1ccc([N+](=O)[O-])s1 (stereo not given) -37.6%
Fc1ccccc1N1CCN(Cc2nc(-c3ccccc3)no2)CC1 24.1%
O=C(COC(=O)/C=C/c1ccc(OC(F)F)cc1)Nc1ccc2[nH]c(=O)[nH]c2c1 -5.42%
CCOc1ccc(NS(=O)(=O)c2cc(C(=O)NCCN3CCOCC3)ccc2C)cc1 11.4%
COCc1nn2c(N)c(C#N)cnc2c1-c1ccccc1 11.5%
NC(=O)NC(CC(=O)NCCc1ccccn1)c1ccccc1Cl (stereo not given) 2.62%
CCOC(=O)c1[nH]c(C)c(/C(O)=C2\C(=O)C(=O)N(CCCN3CCOCC3)C2c2cccs2)c1C (stereo not given) 29.2%
Cc1cc(-n2c(C)cc(C(=O)CSc3nncn3C)c2C)no1 21.8%
CSCCC(NC(=O)c1ccccc1)C(=O)OCC(=O)N(C)CCC#N (stereo not given) 5.19% [at 8 µM]
COc1ccc(C(=O)OCC(=O)Nc2ccc3[nH]c(=O)[nH]c3c2)cc1 6.22%
Cc1csc(=O)n1CCC(=O)N(C)Cc1c(F)cccc1Cl 6.18%
COc1ccc(C(=O)OCC(=O)Nc2ncc([N+](=O)[O-])s2)cc1OC 21.4%
CCCOc1ccc2oc(=O)c3c(c2c1)CCCN3C(=O)CN1CCN(c2ncccn2)CC1 125%
OC(c1ccccc1)C(O)C(c1ccccc1)N1CCCCC1 (stereo not given) -2.22%
COc1ccc(N2C(=O)C(CC(=O)Nc3ccccc3)N(Cc3ccc(OC)c(OC)c3)C2=O)cc1 (stereo not given) 7.36%
CSc1cccc(NC(=O)N2CCCC(CNS(=O)(=O)Cc3ccccc3)C2)c1 (stereo not given) -20.4%
CCn1cc(CNCc2cn(-c3ccccc3C)nc2-c2ccc(OC)c(F)c2)cn1 -3.08%
CC(C)(C)N(Cc1ccccc1)C(=O)COC(=O)CCc1c[nH]c2ccccc12 -6.52%
Oc1c(C(c2cccs2)N2CCC3(CC2)OCCO3)sc2ncnn12 (stereo not given) -5.82%
COc1ccc(S(=O)(=O)NCCC(=O)OCC(=O)NC2CC2)cc1 79.6%
CC1=NN(c2cccc([N+](=O)[O-])c2)C(=O)C1 4.22%
CN=C1c2cc3cc(OC)ccc3n2CCN1Cc1ccccc1 -18.3%
Cc1noc(C)c1COC(=O)[C@@H](NC(=O)c1ccccc1)C(C)C -11.5%
CCCCC[C@H]1CN(Cc2ccc(OC)cc2)C(=O)[C@@H]1CC(=O)NCc1ccccc1 -56.9%
Cc1ccc(NC(=O)CN(C)C(=O)COc2cc(F)ccc2[N+](=O)[O-])cc1 -9.91%
Cc1cc(C)cc(C(=O)NCC(=O)OCC(=O)NCC(F)(F)F)c1 11.4%
Nc1c(Br)cc2c(c1Br)C(O)c1ccccc1-2 (stereo not given) 27.3%
O=C(CSc1nnc(Nc2ccccc2)s1)NC1CCS(=O)(=O)C1 (stereo not given) 16.4%
CN(C(=O)CSc1nc(-c2cccs2)nc2ccccc12)C1CCS(=O)(=O)C1 (stereo not given) -7.83%
CN(CC(=O)NCc1ccc2c(c1)OCO2)S(=O)(=O)c1ccc(Br)s1 -3.96%
Cn1cccc1Cc1nnc(SCC(=O)NCCc2ccccc2)n1-c1ccc(F)cc1 -16.1%
O=C(NC(NC(=S)Nc1c(Cl)cc(Cl)cc1Cl)C(Cl)(Cl)Cl)OCc1ccccc1 (stereo not given) -68.3%
COc1ccc(-c2nnn(CC(=O)Nc3ccc4c(c3)OCCO4)n2)cc1OC -6.19%
O=C(CSc1nc(C(F)(F)F)cc(=O)[nH]1)N1CCCC1 -20.5%
Cc1nc2ncnn2c(C)c1Cc1cccc(F)c1 -14.1%
CCOC(=O)C1CCN(C(=O)C(C)N(c2ccc(Oc3ccccc3)cc2)S(C)(=O)=O)CC1 (stereo not given) -14.2%
CCOc1ccc(Br)cc1C1=CC(=O)C[C@H](c2ccc(OC)cc2)C1 -22.4%
COc1ccccc1-n1ccnc(SCC(=O)NCc2ccccc2Cl)c1=O -16.1%
Cc1ccc(NC(=O)NCCCN2CCOCC2)cc1 12.6%
Nc1cc(=O)[nH]c(SCC(=O)Nc2cccc([N+](=O)[O-])c2)n1 10.6%
CCOC(=O)C1=C(C)N(CCCC(=O)O)C(=O)NC1c1ccc2ccccc2c1 (stereo not given) 6.64%
CCc1c(O)nc(SCC(=O)Nc2ccccc2)n(-c2ccccc2)c1=O 15.3%
O=C(CN1C(=O)C2CCCCC2C1=O)NC1CCCc2ccccc21 (stereo not given) 8.86%
Cc1cc(Sc2ccc([N+](=O)[O-])cn2)ccc1Br 22%
Cc1ccc(S(=O)(=O)N2CCCCC2)cc1NS(=O)(=O)c1ccccc1F -79.1%
O=c1c2ccccc2c(C=Nc2ccccc2O)c(O)n1-c1nccs1 -5.72%
COc1ccccc1-n1c(SCC(=O)Nc2cc(C)on2)nc2c(c1=O)SCC2 -19.3%
O=S(=O)(c1ccc(Cl)cc1)n1ccc2cccnc21 -26.5%
O=C(NCCCn1ccnc1)C(=O)NCC1OCCCN1S(=O)(=O)c1ccccc1 (stereo not given) 3.7%
O=C(NCCNC(=O)Oc1cccc2ccccc12)Oc1cccc2ccccc12 48.5%
O=C(CSc1nc2ncc(Cl)cc2[nH]1)N1CCOCC1 17.4%
C[C@@H]1CC=C[C@H]2[C@H]1C(=O)N(Cc1ccccc1)[C@H]2c1cccc([N+](=O)[O-])c1 -18.7%
CC(=O)Nc1sc2c(c1-c1nc3ccccc3s1)CCN(C(C)C)C2 -66.9%
COc1cc(C(=O)OCC(=O)NC2CCCCCC2)ccc1OCC(C)C -25.6%
Cc1ccc(NC(=O)C2CCCN(S(=O)(=O)c3c(C)noc3C)C2)cc1 (stereo not given) 59.3%
CCO[C@@H]1OC(C(=O)NC2CC2)=C[C@H](c2coc3ccccc3c2=O)[C@H]1CCCO 0.737%
O=C(Nc1cccc(S(=O)(=O)NC2=NCCC2)c1)C1CC(=O)N(c2ccc3c(c2)OCCO3)C1 (stereo not given) 0.562%
CCOC(=O)CNC(=O)C1(NC(=O)CNC(=O)OCc2ccccc2)CCCC1 38.8%
O=C(NNc1ccccc1)C(=O)NNS(=O)(=O)c1ccc(CCCl)cc1 -0.537%
Cc1ccc(C(=O)N2CCN(C)CC2)cc1S(=O)(=O)N1CCCCCC1 -10.2%
CCN(CC)S(=O)(=O)c1ccc(N(C)Cc2cccc(OC)c2OC)nc1 -35.1%
Cc1cc(C(=O)Cn2cnc3cc(F)ccc3c2=O)c(C)n1C1CC1 -59.4%
COc1ccc(S(=O)(=O)N2CCOCC2)cc1NC(=O)COC(=O)CC1CC2CCC1C2 (stereo not given) -38%
COc1cc(OC)cc(C(=O)OCC(=O)Nc2ccc(F)cc2F)c1 -2.85%
Fc1ccccc1N=C1NN=C(c2ccccc2)CS1 -45%
Nc1nc(=S)[nH]c2c1C1(CCCCC1)Cc1ccccc1-2 15.5%
CCCCCCC#Cc1ccc2c(c1)COc1c3ccccc3nn1-2 57%
O=C1N/C(=C/c2ccc(N3CCOCC3)o2)C(=O)N1c1ccccc1 38.1%
Cc1ccccc1N/C(=N/S(=O)(=O)c1ccccc1)c1ccc(F)cc1 -1.16%
C[C@@H]1CN([C@H](C)CO)C(=O)CCCn2nncc2CO[C@H]1CN(C)S(=O)(=O)c1ccc2c(c1)OCCCO2 -2.03%
C[C@@H]1CN([C@H](C)CO)C(=O)c2cc(Br)cnc2O[C@H]1CN(C)C(=O)Cc1ccncc1 -2.88%
Cc1cc(C)n(-c2cc(-n3nc(C)cc3C)ncn2)n1 -6.51%
OCCNc1nc(Nc2ccc(Cl)cc2)nc(N2CCCC2)n1 -42.6%
COc1c(C)cc(C(=O)C2CCCN(C(=O)c3cccc(-n4cccn4)c3)C2)cc1C (stereo not given) -0.537%
CC1CCN(C(=O)c2ccc(N3C(=O)C4CCC(C)CC4C3=O)cc2)CC1 (stereo not given) 12%
O=C(Cc1ccccc1)NCCS(=O)c1ccc(Cl)cc1 (stereo not given) 12.2%
CSc1nnc(-c2ccco2)n1-c1ccccc1 -27%
CCn1nnc2cc(C(=O)Nc3cc(Cl)ccc3C)ccc21 7.36%
O=C(CSc1nc2[nH]ncc2c(=O)[nH]1)Nc1ccccc1C(F)(F)F 3.2%
CC(C)c1c(O)c2c(n(-c3ccccc3)c1=O)CCCC2 -1.82%
Cc1ccc(C(=O)Nc2ccc3c(c2)C(=O)N(CC2CCCO2)C3=O)cc1 (stereo not given) 43.8%
O=C(CCS(=O)(=O)c1ccccc1)Nc1nc2c(s1)CCCC2 25.6%
